Bioassay records deposited in PubChem by NMMLSC.
Compounds with a hit are over-represented: about 2.5% of the library has one in this group of screens.
MEKK3 PB1 HTS: raises or lowers MEK5 binding to the human MEKK3 PB1 domain. bead-based flow cytometry, Alexa488-MEK5 binding to MEKK3; actives lie on both sides; 0 = blocked by unlabeled MEK5, 100 = vehicle. binding response (% of control), % at 10 µM. 290,000 tested, 1.4% active. AID 1529;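 active means binding response more than 3 SD above or below the average of its plate-row segment, actives on both sides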;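 further: Alexa488 bead fluorescence after subtracting the streptavidin-only scavenger bead signal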
Target sequence (Q99759 whole entry, looked up, the tested form may be a part): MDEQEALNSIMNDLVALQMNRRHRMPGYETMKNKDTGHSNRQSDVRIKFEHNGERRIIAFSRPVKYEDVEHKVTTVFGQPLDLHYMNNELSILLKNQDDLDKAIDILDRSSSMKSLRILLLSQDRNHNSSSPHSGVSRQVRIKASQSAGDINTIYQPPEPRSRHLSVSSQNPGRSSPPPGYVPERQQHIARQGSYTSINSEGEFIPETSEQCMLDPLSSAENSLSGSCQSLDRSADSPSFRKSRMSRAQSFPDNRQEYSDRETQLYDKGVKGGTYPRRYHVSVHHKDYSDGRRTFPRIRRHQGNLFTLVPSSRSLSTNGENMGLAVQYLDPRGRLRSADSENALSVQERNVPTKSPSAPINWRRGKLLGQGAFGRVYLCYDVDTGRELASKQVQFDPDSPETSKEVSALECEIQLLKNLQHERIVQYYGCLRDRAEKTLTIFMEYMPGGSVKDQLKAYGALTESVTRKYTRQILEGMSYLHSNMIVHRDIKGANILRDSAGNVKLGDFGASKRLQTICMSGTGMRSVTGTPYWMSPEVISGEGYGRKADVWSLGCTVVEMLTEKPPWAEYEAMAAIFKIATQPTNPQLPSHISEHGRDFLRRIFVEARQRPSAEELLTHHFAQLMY
GRK2 aptamer HTS: human GRK2 inhibition via aptamer displacement; inhibition of aptamer binding, % at 10 µM; P25098; 330,000 tested, 0.59% active; bead flow cytometry, FAM-aptamer displacement from GRK2; AID 488847;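 active means inhibition of aptamer binding above 40%, roughly 3 SD of noise, on plates passing a quality check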;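 further: median bead fluorescence of bound FAM aptamer so fluorescent compounds give negative values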
MEKK2 mut-MEK5: signal of MEK5 binding to mutant human MEKK2 PB1 domain | percent response, % at 10 µM | 290,000 tested, 0.35% active | bead flow cytometry, Alexa488-MEK5 binding to MEKK2 mutant; in the data active means percent response above about 24%, passing the limit was not always enough
MEKK2 WT-MEK5: raises or lowers MEK5 binding to wildtype human MEKK2 PB1 domain; Q9Y2U5; bead flow cytometry, Alexa488-MEK5 binding to MEKK2 WT; actives lie on both sides; binding response (% of control), % at 10 µM; 290,000 tested, 1.1% active; AID 1531; in the data active means binding response below about 67% or above about 130%
Numbers stand for hits; – = inactive; · = not tested or not shown; [ ] = another dose, or the depositor's remark.

SMILES	MEKK3 PB1 HTS	GRK2 aptamer HTS	MEKK2 mut-MEK5	MEKK2 WT-MEK5
COC(=O)c1cc(NC(=O)c2cccc(Cl)c2)c(=O)oc1/C=C/Nc1cc(C)cc(C)c1	68[inhibitor]	–	558	·
COc1ccc(NC(=O)CN(C)C(=O)c2cc(-c3ccco3)nc3ccccc23)cc1	·	76	·	·
CC(=O)Nc1ccc(OC(=O)c2cc3cc(Br)cc(Br)c3oc2=O)cc1	–	95	–	–
COc1ccc(-n2c(SCCNCCO)nc3sc4c(c3c2=O)CCCC4)cc1	–	–	24	144
CCCCCCCCOC(=O)c1c(CSC(=N)N)n(C)c2cc(Br)c(OC(C)=O)cc12	–	·	136	281
CCOc1cc(/C=C/C(=O)Nc2ccc(C(=O)NCCN(CC)CC)cc2)ccc1OCC(C)C	–	–	–	138
Cc1ccc(C(c2c(C)nn(-c3ccccc3)c2N)c2c(C)nn(-c3ccccc3)c2N)cc1	–	–	–	–
O=C(O)CCCNc1cc(N2CCN(C(=O)c3ccco3)CC2)c2noc3c2c1C(=O)c1ccccc1-3	67[inhibitor]	–	–	60[inhibitor]
Cc1sc2ncnc(N3CCC(C(=O)Nc4sc5c(c4C(N)=O)CCC(C)C5)CC3)c2c1C (stereo not drawn)	·	–	·	·
CCC(C)c1ccc(NC(=O)CN(C)CC(=O)Nc2cccc(OC)c2)cc1 (stereo not drawn)	–	–	–	-6.0
O=C(CCCCn1c(=O)[nH]c2ccccc2c1=O)N1CCN(c2cccc(C(F)(F)F)c2)CC1	–	–	–	–
O=C(Nc1ccccc1)c1ccc(NCc2ccco2)c(S(=O)(=O)N2CCOCC2)c1	–	–	–	–
CC(C)(C)c1ccc(C2SCC(=O)N2c2cccc(C(=O)O)c2)cc1 (stereo not drawn)	–	–	–	–
Cc1nn2c(Nc3ccccc3)c3c(nc2c1-c1ccccc1)CCC3	176	–	–	–
O=C(COc1ccc(Br)cc1)N1CCc2ccccc2C1	–	–	–	–
Cc1oc(-c2cc(F)ccc2F)nc1CN1CCN(C)C(=O)[C@@H]1C	–	–	–	22
CCCC(=O)Nc1ccc2nc(SCC(=O)Nc3ccc(N4CCOCC4)c(Cl)c3)sc2c1	·	–	·	·
N/C(=C\C(=O)c1cc(Cl)ccc1O)C(Cl)(Cl)Cl	–	–	–	-3.0
COc1ccc(-c2c(O)c(C#N)c(-c3ccccc3)n(-c3ccc(OC)cc3)c2=O)cc1	–	97	–	–
O=C(Nc1ccc(NC(=O)c2ccccc2Cl)cc1)c1cccnc1	39[inhibitor]	–	–	53[inhibitor]
CSCCNC(C)=O	–	61	–	–
O=C(N/N=C/C=C/c1ccco1)/C(=C/c1ccccc1)NC(=O)c1ccccc1	–	–	–	–
COC(=O)C1CCN(C(=O)c2cc(-c3ccco3)nc3ccccc23)CC1	·	76	·	·
C=CCN(C(=O)c1csnn1)C(C(=O)NC1CCCC1)c1c(F)cccc1Cl (stereo not drawn)	–	–	–	153
CCOC(=O)c1c(CSC(=N)N)n(-c2ccc(Br)cc2)c2cc(Br)c(OC(C)=O)cc12	–	·	–	143
SMILES	MEKK3 PB1 HTS	GRK2 aptamer HTS	MEKK2 mut-MEK5	MEKK2 WT-MEK5
O=C(CN1CCCC1c1cccs1)Nc1cccc(S(=O)(=O)N2CCCC2)c1 (stereo not drawn)	·	–	·	·
O=C(/C(Br)=C/Nc1cc(Cl)ccc1Cl)C(F)(F)F	–	86	–	–
COc1ccc(NC(=O)CN2C(=O)S/C(=C/c3cccn3-c3ccc(C(=O)O)cc3)C2=O)cc1	–	49	–	–
CCN1CCc2nc(NC(=O)C(c3ccccc3)c3ccccc3)sc2C1	–	–	–	–
O=c1oc2c(O)c(O)cc3c(=O)oc4c(O)c(O)cc1c4c23	–	84	–	–
CCOC(=O)CCSc1nc(C)c2cc(C)c(C)cc2n1	–	–	–	–
CCC(Oc1ccccc1)C(=O)OCC(=O)N(CC)c1c(N)n(Cc2ccccc2)c(=O)[nH]c1=O (stereo not drawn)	·	–	·	·
Cc1ccc(-c2csc3nc4c5ccccc5c(NCCCN(C)C)nn4c(=O)c23)cc1	–	–	65	195
CCn1c2ccccc2c2cc(NC(C)=O)ccc21	–	–	–	–
O=C(/C=C/c1ccccc1Cl)N(Cc1ccc(Cl)cc1)C1CCS(=O)(=O)C1 (stereo not drawn)	–	–	–	–
c1ccc(CSc2nnc(Cc3ccccc3)o2)cc1	–	–	–	–
COc1cccc(NC(=O)CSc2nc3c(sc4ccccc43)c(=O)n2CCCN2CCCC2)c1	–	–	–	179
CCOC(=O)C1CCN(C(=O)c2cccc(S(=O)(=O)N3c4ccccc4CC3C)c2)CC1 (stereo not drawn)	·	–	·	·
Cc1ccc(N2C(=O)C(NC(=O)c3ccccc3F)(C(F)(F)F)C3=C2CC(C)(C)CC3=O)cc1 (stereo not drawn)	–	75	–	–
CN(CC(=O)Nc1c(Cl)cccc1Cl)C(=O)c1cccc(-n2cccc2)c1	·	–	·	·
COc1ccc(NC(=O)/C(C#N)=C/c2ccc(Br)o2)cc1	–	67	–	–
CC1=NN(c2ccccc2)C(=O)/C1=C\c1sccc1C	–	–	–	–
CC(=O)NC(Cc1cccc(C)c1)C(=O)NC1CCN(C(=O)NCc2ccccc2)CC1 (stereo not drawn)	–	·	–	–
OC(COc1ccc(CN2CCCCO2)cc1)CN1CCCCC1 (stereo not drawn)	–	–	–	–
CCN(CC)C(=O)[C@H]1C[C@H](CC(=O)NCc2ccco2)C(=O)N2CCc3c([nH]c4cc(CCC(=O)N(C)C)ccc34)[C@]12C	·	51	·	·
CC[C@@]1(C(=O)OC)N[C@H](CN(C)S(=O)(=O)c2ccc(C(C)(C)C)cc2)[C@@H]2C(=O)N(C)C(=O)[C@@H]21	·	–	·	·
OCC1CCCN(c2ncnc3scc(-c4ccccc4)c23)C1 (stereo not drawn)	–	–	–	–
CC(C)(C)c1ccc(-c2nc(O)c(CC(=O)O)s2)cc1	–	51	–	–
COc1ccccc1NC(=S)NCc1ccc2c(c1)cc(C)n2C	–	–	–	–
CCOC(=O)c1c(NC(NC(C)=O)C(Cl)(Cl)Cl)sc2c1CCCC2 (stereo not drawn)	–	73	–	–
SMILES	MEKK3 PB1 HTS	GRK2 aptamer HTS	MEKK2 mut-MEK5	MEKK2 WT-MEK5
CC(C)NC(=S)NCc1cccnc1	–	99	–	–
CCN1C(=O)[C@H]2[C@@H](c3ccc(C)cc3)N3C(=O)N(c4ccc(OC)cc4)C(=O)[C@@]3(C)[C@H]2C1=O	–	–	–	–
O=C(NCc1cccs1)c1cccc(S(=O)(=O)N2CCCCC2)c1	–	–	–	–
CCn1c2ccccc2c2cc(NC(=O)CN3CCCC3)ccc21	–	–	–	139
COc1ccc(Cl)cc1NC(=O)C1CCN(C(=O)Nc2ccccc2)CC1	·	–	·	·
CCCCc1cc2c(cn1)=C(OC(=O)c1cnc3ccccc3n1)C(C)(OC(=O)CC)C(=O)C=2 (stereo not drawn)	–	·	–	143
CCCN(Cc1nnc(-c2ccccc2Cl)o1)C(=O)c1cc(S(=O)(=O)N2CCOCC2)ccc1F	·	–	·	·
COc1ccc(OCc2cc(C(=O)NCC(C)Oc3cccnc3)no2)c(Cl)c1 (stereo not drawn)	–	–	–	–
